Assay results reported in the supplement of paper PMC9446081.
± gives the standard deviation of the averaged measurements.

Legend:
Assay in all cases: relative enzymatic activity vs untreated control (fraction); higher = less inhibition
Settings in all cases: 100 µM; incubation time: 2 h at 37 C
[1] = tested on: DNA gyrase
Procedure: (§1)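 In vitro enzymatic inhibition assays (ProFoldin kits) for 12 purified essential E. coli enzymes or complexes, each treated with 218 active antibacterial compounds at 100 µM for 2 h at 37°C. Read-outs were fluorescence or absorbance (phosphate detection, dye binding), converted to activity via standard curves and expressed relative to untreated DMSO controls.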

[2] = biological target: DNA helicase (UniProt P0ACB1)
Procedure: as §1

[3] = biological target: DNA ligase (UniProt B1XA82)
Procedure: as §1

[4] = biological target: DNA polymerase (UniProt P10443)
Procedure: as §1

[5] = biological target: DNA primase (UniProt P0ABS7)
Procedure: as §1

[6] = biological target: GlmU (UniProt A7ZTU1)
Procedure: as §1

[7] = biological target: Guanlyate kinase (UniProt Q0TBG1)
Procedure: as §1

[8] = biological target: MurA (UniProt Q3YX52)
Procedure: as §1

[9] = biological target: T1, MurD (UniProt P14900)
T1 sequence (whole entry): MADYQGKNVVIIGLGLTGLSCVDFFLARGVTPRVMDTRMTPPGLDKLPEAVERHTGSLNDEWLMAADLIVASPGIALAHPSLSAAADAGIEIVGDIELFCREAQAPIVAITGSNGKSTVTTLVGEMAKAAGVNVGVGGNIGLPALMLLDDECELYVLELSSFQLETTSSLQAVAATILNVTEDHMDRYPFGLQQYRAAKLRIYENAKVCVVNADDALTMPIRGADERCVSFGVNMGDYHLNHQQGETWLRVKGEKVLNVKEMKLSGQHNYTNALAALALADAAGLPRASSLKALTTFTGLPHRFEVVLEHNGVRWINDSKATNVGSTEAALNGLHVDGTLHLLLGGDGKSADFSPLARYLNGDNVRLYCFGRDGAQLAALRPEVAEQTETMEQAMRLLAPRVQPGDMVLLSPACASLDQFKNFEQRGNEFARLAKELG
Procedure: as §1

[10] = biological target: T2, MurF (UniProt P11880)
T2 sequence (whole entry): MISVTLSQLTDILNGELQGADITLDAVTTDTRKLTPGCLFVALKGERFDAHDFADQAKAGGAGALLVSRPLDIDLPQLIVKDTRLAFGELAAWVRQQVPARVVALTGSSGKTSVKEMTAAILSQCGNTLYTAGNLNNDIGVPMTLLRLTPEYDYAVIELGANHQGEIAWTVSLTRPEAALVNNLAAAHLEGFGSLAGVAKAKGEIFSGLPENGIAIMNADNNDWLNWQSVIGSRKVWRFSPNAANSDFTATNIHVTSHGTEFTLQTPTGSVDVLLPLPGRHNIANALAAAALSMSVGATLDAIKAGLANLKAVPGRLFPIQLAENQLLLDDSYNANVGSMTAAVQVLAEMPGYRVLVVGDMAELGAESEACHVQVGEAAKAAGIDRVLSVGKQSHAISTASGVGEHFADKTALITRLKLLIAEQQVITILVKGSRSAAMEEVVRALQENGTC
Procedure: as §1

[11] = tested on: RNA polymerase
Procedure: as §1

DNA polymerase, sequence (P10443 whole entry): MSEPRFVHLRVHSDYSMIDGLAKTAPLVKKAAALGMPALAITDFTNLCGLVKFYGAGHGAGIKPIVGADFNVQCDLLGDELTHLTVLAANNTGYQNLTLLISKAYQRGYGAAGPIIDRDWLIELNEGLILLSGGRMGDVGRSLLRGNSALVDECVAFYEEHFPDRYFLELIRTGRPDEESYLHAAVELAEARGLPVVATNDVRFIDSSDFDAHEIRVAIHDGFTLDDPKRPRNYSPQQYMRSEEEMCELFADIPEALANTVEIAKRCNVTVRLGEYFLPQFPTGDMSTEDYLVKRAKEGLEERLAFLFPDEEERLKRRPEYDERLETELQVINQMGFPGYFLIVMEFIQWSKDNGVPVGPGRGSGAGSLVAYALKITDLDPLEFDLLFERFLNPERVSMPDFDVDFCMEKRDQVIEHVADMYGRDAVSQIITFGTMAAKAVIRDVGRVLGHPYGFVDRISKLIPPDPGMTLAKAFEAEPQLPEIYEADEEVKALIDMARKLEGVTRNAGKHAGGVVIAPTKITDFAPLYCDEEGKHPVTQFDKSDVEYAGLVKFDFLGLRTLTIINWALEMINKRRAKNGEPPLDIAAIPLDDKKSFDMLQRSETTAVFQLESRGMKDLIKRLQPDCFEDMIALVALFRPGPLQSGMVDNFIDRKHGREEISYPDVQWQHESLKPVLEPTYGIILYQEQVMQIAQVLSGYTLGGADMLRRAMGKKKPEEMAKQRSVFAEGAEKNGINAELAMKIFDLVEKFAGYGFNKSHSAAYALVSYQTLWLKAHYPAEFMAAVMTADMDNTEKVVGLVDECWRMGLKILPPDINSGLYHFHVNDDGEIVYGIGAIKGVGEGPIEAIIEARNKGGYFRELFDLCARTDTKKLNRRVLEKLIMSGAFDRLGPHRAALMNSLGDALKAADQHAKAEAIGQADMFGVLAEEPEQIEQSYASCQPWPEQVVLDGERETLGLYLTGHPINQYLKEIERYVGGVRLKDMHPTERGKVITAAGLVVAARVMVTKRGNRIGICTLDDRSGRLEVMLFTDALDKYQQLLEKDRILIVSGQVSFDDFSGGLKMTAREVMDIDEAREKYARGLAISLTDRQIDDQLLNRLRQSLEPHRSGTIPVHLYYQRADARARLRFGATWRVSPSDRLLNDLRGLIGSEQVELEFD
Guanlyate kinase, sequence (Q0TBG1 whole entry): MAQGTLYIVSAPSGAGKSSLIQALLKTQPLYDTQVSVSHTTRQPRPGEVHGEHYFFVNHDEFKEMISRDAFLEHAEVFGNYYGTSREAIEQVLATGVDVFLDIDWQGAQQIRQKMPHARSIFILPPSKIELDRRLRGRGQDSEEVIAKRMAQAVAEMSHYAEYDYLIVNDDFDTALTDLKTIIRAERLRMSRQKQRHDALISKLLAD
MurA, sequence (Q3YX52 whole entry): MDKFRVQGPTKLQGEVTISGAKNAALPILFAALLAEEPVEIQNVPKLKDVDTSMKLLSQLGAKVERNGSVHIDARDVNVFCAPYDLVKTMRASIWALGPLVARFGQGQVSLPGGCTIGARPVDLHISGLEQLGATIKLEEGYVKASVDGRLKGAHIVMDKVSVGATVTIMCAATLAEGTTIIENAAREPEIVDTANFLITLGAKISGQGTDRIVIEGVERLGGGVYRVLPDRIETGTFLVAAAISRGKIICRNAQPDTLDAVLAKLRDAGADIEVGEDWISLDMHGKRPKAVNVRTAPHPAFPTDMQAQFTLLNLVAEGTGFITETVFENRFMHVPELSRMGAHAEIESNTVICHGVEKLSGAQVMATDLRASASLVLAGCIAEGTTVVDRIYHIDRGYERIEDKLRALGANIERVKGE
DNA helicase, sequence (P0ACB1 whole entry): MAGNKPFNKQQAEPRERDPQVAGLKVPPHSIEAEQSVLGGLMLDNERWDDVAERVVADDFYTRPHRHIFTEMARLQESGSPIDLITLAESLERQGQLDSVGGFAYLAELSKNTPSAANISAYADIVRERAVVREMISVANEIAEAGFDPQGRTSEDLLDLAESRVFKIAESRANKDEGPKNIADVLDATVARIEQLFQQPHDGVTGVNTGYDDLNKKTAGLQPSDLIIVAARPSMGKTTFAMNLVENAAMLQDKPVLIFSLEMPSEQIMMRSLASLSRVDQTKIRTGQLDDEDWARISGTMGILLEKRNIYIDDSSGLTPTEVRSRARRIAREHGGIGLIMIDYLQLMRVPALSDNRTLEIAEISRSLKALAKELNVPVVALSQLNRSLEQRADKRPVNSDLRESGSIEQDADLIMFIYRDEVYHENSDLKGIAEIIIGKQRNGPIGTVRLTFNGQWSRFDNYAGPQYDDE
DNA primase, sequence (P0ABS7 whole entry): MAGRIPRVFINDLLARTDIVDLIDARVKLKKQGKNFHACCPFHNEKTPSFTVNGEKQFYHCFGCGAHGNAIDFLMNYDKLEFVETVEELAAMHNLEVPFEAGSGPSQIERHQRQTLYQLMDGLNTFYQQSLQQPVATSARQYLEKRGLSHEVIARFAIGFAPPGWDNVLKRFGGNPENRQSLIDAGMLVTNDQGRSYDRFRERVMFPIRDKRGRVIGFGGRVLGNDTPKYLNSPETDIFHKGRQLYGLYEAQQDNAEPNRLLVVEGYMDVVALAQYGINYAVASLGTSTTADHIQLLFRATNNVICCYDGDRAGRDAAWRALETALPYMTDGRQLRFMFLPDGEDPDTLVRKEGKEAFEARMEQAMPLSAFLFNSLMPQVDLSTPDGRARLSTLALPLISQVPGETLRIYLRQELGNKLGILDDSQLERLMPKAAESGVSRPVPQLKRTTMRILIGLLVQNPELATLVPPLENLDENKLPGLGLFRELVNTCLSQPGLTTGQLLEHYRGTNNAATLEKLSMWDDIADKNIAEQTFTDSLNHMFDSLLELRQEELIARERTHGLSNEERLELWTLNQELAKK
GlmU, sequence (A7ZTU1 whole entry, looked up): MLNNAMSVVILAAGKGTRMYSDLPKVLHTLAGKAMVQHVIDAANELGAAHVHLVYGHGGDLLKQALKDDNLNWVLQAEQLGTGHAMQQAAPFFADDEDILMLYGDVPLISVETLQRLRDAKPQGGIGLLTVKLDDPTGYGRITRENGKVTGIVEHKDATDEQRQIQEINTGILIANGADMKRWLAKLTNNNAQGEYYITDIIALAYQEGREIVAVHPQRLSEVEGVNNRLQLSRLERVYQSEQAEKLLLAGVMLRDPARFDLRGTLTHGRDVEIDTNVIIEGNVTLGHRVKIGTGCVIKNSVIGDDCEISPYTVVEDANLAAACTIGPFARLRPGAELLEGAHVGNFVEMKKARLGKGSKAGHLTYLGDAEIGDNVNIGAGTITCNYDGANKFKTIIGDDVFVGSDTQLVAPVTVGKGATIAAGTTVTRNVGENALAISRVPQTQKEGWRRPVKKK
DNA ligase, sequence (B1XA82 whole entry): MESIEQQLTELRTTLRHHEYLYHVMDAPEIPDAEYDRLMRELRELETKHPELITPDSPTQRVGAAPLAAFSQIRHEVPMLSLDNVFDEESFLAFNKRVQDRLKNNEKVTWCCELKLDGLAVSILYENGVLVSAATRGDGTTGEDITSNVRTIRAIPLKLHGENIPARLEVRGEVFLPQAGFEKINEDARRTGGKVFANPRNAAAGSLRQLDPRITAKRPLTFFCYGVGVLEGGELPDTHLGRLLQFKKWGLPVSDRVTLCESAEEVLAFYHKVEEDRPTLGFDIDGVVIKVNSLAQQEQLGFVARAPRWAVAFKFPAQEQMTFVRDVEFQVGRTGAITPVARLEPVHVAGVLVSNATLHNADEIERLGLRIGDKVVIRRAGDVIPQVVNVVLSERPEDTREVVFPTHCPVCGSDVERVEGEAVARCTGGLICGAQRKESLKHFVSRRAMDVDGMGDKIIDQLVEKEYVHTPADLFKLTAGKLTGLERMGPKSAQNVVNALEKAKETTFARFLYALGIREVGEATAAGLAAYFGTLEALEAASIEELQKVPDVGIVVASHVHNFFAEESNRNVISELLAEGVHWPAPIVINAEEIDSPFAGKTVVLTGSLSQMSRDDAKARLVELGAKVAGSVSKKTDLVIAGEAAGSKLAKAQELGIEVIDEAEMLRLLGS

Structure (SMILES) | relative enzymatic activity [1] | relative enzymatic activity [2] | relative enzymatic activity [3] | relative enzymatic activity [4] | relative enzymatic activity [5] | relative enzymatic activity [6] | relative enzymatic activity [7] | relative enzymatic activity [8] | relative enzymatic activity [9] | relative enzymatic activity [10] | relative enzymatic activity [11]
CCN1CCN(c2cc3c(cc2F)c(=O)c(C(=O)O)cn3C2CC2)CC1 | 0.0177 ± 0.025 | 0.462 ± 0.018 | 1.05 ± 0.34 | 1.15 ± 0.22 | 0.617 ± 0.12 | 1 ± 0.11 | 0.894 ± 0.05 | 0.659 ± 0.029 | 0.59 ± 0.4 | 0.88 ± 0.13 | 0.808 ± 0.02
N[C@@H](C(=O)N[C@@H]1C(=O)N2C(C(=O)O)=C(Cl)CC[C@H]12)c1ccccc1 | 0.732 ± 0.43 | 0.524 ± 0.089 | 0.931 ± 0.12 | 1.03 ± 0.087 | 0.831 ± 0.025 | 1 ± 0.036 | 0.943 ± 0.061 | 0.582 ± 0.21 | 0.603 ± 0.4 | 0.963 ± 0.22 | 0.811 ± 0.13
CON=C(C(=O)N[C@@H]1C(=O)N2C(C(=O)OCOC(=O)C(C)(C)C)=C(C=Cc3scnc3C)CS[C@H]12)c1csc(N)n1 | 0.622 ± 0.19 | 0.322 ± 0.0034 | 0.899 ± 0.1 | 0.496 ± 0.7 | 0.83003 ± 0.00016 | 0.838 ± 0.01 | 0.842 ± 0.11 | 0.335 ± 0.12 | 0.147 ± 0.21 | 0.855 ± 0.25 | 0.945 ± 0.2
O=c1[nH]c(=O)n([C@@H]2C[C@@H](O)[C@@H](CO)O2)cc1F | 1.07 ± 0.043 | 0.591 ± 0.15 | 0.947 ± 0.062 | 0.708 ± 0.44 | 0.873 ± 0.022 | 1.03 ± 0.065 | 0.967 ± 0.1 | 0.74 ± 0.18 | 0.604 ± 0.39 | 1.01 ± 0.22 | 0.834 ± 0.019
CCCCCCCCCCCCCCCC[N+](C)(C)Cc1ccccc1.[Cl-] | 0.3954 ± 0.003 | 0.0157 ± 0.00047 | 0.183 ± 0.12 | 0.0334 ± 0.0085 | 0.27 ± 0.0085 | 0.115 ± 0.0013 | 0.0243 ± 0.0088 | 0.032 ± 0.0013 | 0.0872 ± 0.0094 | 0.156 ± 0.061 | 0.133 ± 0.018
CN(C)C1C(O)=C(C(N)=O)C(=O)C2(O)C(O)=C3C(=O)c4c(O)ccc(Cl)c4C(C)(O)C3CC12.Cl (stereo not drawn) | 1.15 ± 0.17 | 0.47 ± 0.023 | 1.03 ± 0.23 | 1.35 ± 0.47 | 0.707 ± 0.21 | 0.974 ± 0.048 | 0.961 ± 0.076 | 0.767 ± 0.014 | 0.584 ± 0.37 | 0.93 ± 0.17 | 0.822 ± 0.027
CO[C@@H]1[C@@H](OC(=O)c2ccc(C)[nH]2)[C@@H](O)[C@@H](Oc2ccc3c(c2C)OC(=O)[C@H](NC(=O)c2[nH]cc(CC(=O)Nc4cc5ccc(O[C@@H]6OC(C)(C)[C@H](OC)[C@@H](OC(=O)c7ccc(C)[nH]7)[C@H]6O)c(C)c5oc4=O)c2C)C3)CC1(C)C | 0.165 ± 0.23 | 0.0977 ± 0.012 | 0.835 ± 0.013 | 0.759 ± 0.06 | 0.876 ± 0.11 | 0.892 ± 0.021 | 0.72 ± 0.087 | 1.09 ± 0.059 | 0.869 ± 0.57 | 1.26 ± 0.26 | 0.715 ± 0.093
CN(C)c1ccc(O)c2c1CC1CC3C(N(C)C)C(O)=C(C(N)=O)C(=O)C3(O)C(O)=C1C2=O.Cl (stereo not drawn) | 0.541 ± 0.071 | 0.129 ± 0.0081 | 0.831 ± 0.21 | 0.908 ± 0.4 | 0.4515 ± 0.0044 | 0.955 ± 0.066 | 0.577 ± 0.027 | 0.0902 ± 0.0036 | 0.602 ± 0.4 | 0.939 ± 0.18 | 0.184 ± 0.083
